Counter-ions that a name gives are not always drawn. The full ranking holds about 2,000 compounds; the median of “fractional viability relative to vehicle” is about 0.91, and the lowest 2% start at about 0.045. The full list was thinned out, with the lowest values kept by preference.
Tested on: TYKNU
Experiment: fractional viability relative to vehicle; TYKNU is a high-grade serous ovarian cancer line; higher = less growth inhibition
Conditions: 72 h
Summary of the method: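 TYKNU control cells or lentiCRISPRv2 knockout derivatives were plated at 500 cells per well in duplicate into drug-stamped 384-well plates holding a ~2100-compound library at 2 or 10 μM. Culture was in RPMI 1640 with 10% FBS at 37 °C in 5% CO2, with 72 h of drug treatment. Viability was measured by Cell Titer Glo luminescence, and the averaged duplicate treatment wells were normalised to duplicate control wells at the same plate position.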

[1] = 2uM, genotype: DNM1L knockout (sgDNM1L #1)
[2] = 2uM, genotype: sgCTRLA1 (non-targeting control)
[3] = 10uM, genotype: DNM1L knockout (sgDNM1L #1)
[4] = 10uM, genotype: sgCTRLA1 (non-targeting control)

SMILES	fractional viability [1]	fractional viability [2]	fractional viability [3]	fractional viability [4]
CCCc1nc(C(C)(C)O)c(C(=O)OCc2oc(=O)oc2C)n1Cc1ccc(-c2ccccc2-c2nnn[nH]2)cc1 [Olmesartan Medoxomil]	0.907	0.929	1.1	1.02
CC(C)(C)C#Cc1cc(N(C(=O)[C@H]2CC[C@H](C)CC2)[C@H]2CC[C@H](O)CC2)c(C(=O)O)s1 [VX-222 (VCH-222, Lomibuvir)]	0.983	1.03	0.818	0.95
NC(=O)c1cnc(N[C@@H]2CCCC[C@@H]2N)nc1Nc1cccc(-n2nccn2)c1	0.751	0.853	0.185	0.142
Fc1ccc(CNc2ncnc3ccc(F)cc23)cc1 [Spautin-1]	0.675	0.763	0.67	0.447
O=C(NNc1ccccc1)c1ccncc1	0.723	0.931	0.801	0.659
O=C(/C=C/c1ccc2ccccc2n1)c1ccncc1	0.0494	0.0683	0.0258	0.0162
NNC(=O)c1ccncc1 [Isoniazid]	0.893	1.14	0.875	1.06
Cc1ccc(NC(=O)Nc2cc(C(F)(F)F)ccc2F)cc1Nc1ccc2c(c1)NC(=O)/C2=C\c1ccc[nH]1	0.873	0.905	0.918	0.825
CCOC(=O)c1c(CSc2ccccc2)n(C)c2cc(Br)c(O)c(CN(C)C)c12 [Arbidol HCl]	0.913	1.07	0.611	0.645
CCOC(=O)[C@H](CCc1ccccc1)N[C@@H](C)C(=O)N1C(=O)N(C)C[C@H]1C(=O)O [Imidapril HCl]	0.976	1.1	0.958	1.17
CC(C)C[C@H](NC(=O)CNC(=O)c1cc(Cl)ccc1Cl)B1OC(=O)C(CC(=O)O)(CC(=O)O)O1	0.13	0.0935	0.0814	0.0756
COc1cccc2c1C(=O)c1c(O)c3c(c(O)c1C2=O)C[C@@](O)(C(C)=O)C[C@@H]3O[C@H]1C[C@H](N)[C@H](O)[C@H](C)O1 [Daunorubicin HCl]	0.392	0.254	0.0554	0.0241
CC(=O)[C@]1(O)Cc2c(O)c3c(c(O)c2[C@@H](O[C@H]2C[C@H](N)[C@H](O)[C@H](C)O2)C1)C(=O)c1ccccc1C3=O [Idarubicin HCl]	0.362	0.165	0.042	0.021
COc1cccc2c1C(=O)c1c(O)c3c(c(O)c1C2=O)C[C@@](O)(C(=O)CO)C[C@@H]3O[C@H]1C[C@H](N)[C@H](O)[C@H](C)O1 [Doxorubicin (Adriamycin)]	0.377	0.212	0.437	0.323
Nc1cccc(S(=O)(=O)N2CCCN(S(=O)(=O)c3ccc4c(c3)OCCO4)CC2)c1	0.767	0.995	0.742	0.647
NCCCCCNCC12CC3CC(CC(C3)C1)C2 [IEM 1754 dihydrobroMide]	0.967	0.972	0.91	0.898
CC(=O)Oc1cc2c(s1)CCN(C(C(=O)C1CC1)c1ccccc1F)C2 (stereo not drawn) [Prasugrel]	1.14	1.21	0.897	1.08
C[C@@H]1COCCN1c1cc(C2([S@](C)(=N)=O)CC2)nc(-c2cc[nH]c3nccc2-3)n1	0.189	0.127	0.136	0.0834
CCCCCCCCCCCCCCCCn1cc[n+](Cc2ccccc2)c1C	0.134	0.104	0.0139	0.00629

SMILES	fractional viability [1]	fractional viability [2]	fractional viability [3]	fractional viability [4]
Cc1nn(C)c(COc2ccc(N3CCN(S(=O)(=O)N(C)C)CC3)cc2)c1-c1cccc2c(CCCOc3cccc4ccccc34)c(C(=O)O)n(CCN3CCOCC3)c12	0.762	0.94	0.644	0.518
C[C@@H](Oc1cc(-c2cnn(C3CCNCC3)c2)cnc1N)c1c(Cl)ccc(F)c1Cl	0.669	0.73	0.128	0.126
CC[C@H]1[C@@H](O)[C@@H]2[C@H](CC[C@]3(C)[C@@H]([C@H](C)CCC(=O)O)CC[C@@H]23)[C@@]2(C)CC[C@@H](O)C[C@@H]12 [Obeticholic Acid]	0.846	0.891	0.952	0.807
CC(C)(C)C(=O)C(Oc1ccc(Cl)cc1)n1ccnc1 (stereo not drawn) [Climbazole]	0.805	1.06	0.641	0.924
CC(C)(C)c1cc(C(=O)C(C#N)=NNc2cccc(Cl)c2)no1	0.783	0.936	0.57	0.583
COc1cc2c(cc1OC)CN(CCc1ccc(NC(=O)c3cc(OC)c(OC)cc3NC(=O)c3cnc4ccccc4c3)cc1)CC2 [Tariquidar]	0.769	1.05	0.158	0.555
CCc1ccc(OCc2ccccc2C(=O)Nc2ccc3nc(C)cc(N)c3c2)cc1	0.117	0.166	0.0139	0.00672
CCCC(=O)Nc1cccc(NC(=O)c2ccccc2Br)c1	1.11	1.19	0.939	1.21
Cn1c(=O)cc(N2CCC[C@@H](N)C2)n(Cc2ccccc2C#N)c1=O [Alogliptin]	0.928	0.995	0.894	1.03
Cc1ncc([N+](=O)[O-])n1CC(O)CCl (stereo not drawn) [Ornidazole]	1.42	1.24	1.25	1.37
NC(=O)N/N=C/c1ccc([N+](=O)[O-])o1 [Nitrofural]	1.34	1.13	1.26	1.2
CCOC(=O)c1ccc(N2NC(=O)C(=Cc3ccc([N+](=O)[O-])o3)C2=O)cc1	0.944	1.26	0.872	1.02
O=C(N/N=C/c1ccc([N+](=O)[O-])o1)c1ccc(O)cc1 [Nifuroxazide]	0.378	1.1	0.0463	0.0163
CN(C)c1ccc(C(=C2C=CC(=[N+](C)C)C=C2)c2ccc(N(C)C)cc2)cc1 [Crystal Violet]	0.133	0.121	0.0375	0.0133
O=c1[nH]c(=O)n(C2CC(O)C(CO)O2)cc1Br (stereo not drawn) [Bromodeoxyuridine (BrdU)]	0.823	0.962	0.859	0.64
O=C(Nc1ccccc1-c1cn2c(CN3CCNCC3)csc2n1)c1cnc2ccccc2n1	0.608	0.845	0.0197	0.00961
Cc1nc(-c2cccnc2)sc1C(=O)Nc1ccccc1-c1cn2c(CN3CCOCC3)csc2n1	0.821	0.932	0.858	0.78
Cn1c2ccccc2c2c3c(c4c5ccccc5n(CCC#N)c4c21)CNC3=O	0.64	1.01	0.671	0.79
Cn1cncc1[C@@](N)(c1ccc(Cl)cc1)c1ccc2c(c1)c(-c1cccc(Cl)c1)cc(=O)n2C [Tipifarnib]	0.472	0.64	0.272	0.366

SMILES	fractional viability [1]	fractional viability [2]	fractional viability [3]	fractional viability [4]
Cc1nnc(C(C)C)n1C1C[C@H]2CC[C@@H](C1)N2CC[C@H](NC(=O)C1CCC(F)(F)CC1)c1ccccc1 (stereo in doubt) [Maraviroc]	0.973	1.15	0.873	1.03
Cc1cc(-c2ncc(CC(=O)Nc3ccc(-c4cnccn4)cn3)cc2C)ccn1	0.863	1.1	0.665	0.746
CC(C)c1onc(-c2c(Cl)cccc2Cl)c1COc1ccc(/C=C/c2cccc(C(=O)O)c2)c(Cl)c1	0.953	1.1	0.781	1.09
c1ccc(Cn2c(-c3ccc(OC[C@H](C4CCNCC4)n4c(-c5ccccc5)nc5ccccc54)cc3)nc3ccccc32)cc1 [Deltarasin]	0.887	0.966	0.0145	0.0132
c1cc(-c2cnn3cc(-c4ccc(OCCN5CCCCC5)cc4)cnc23)ccn1 [Dorsomorphin (Compound C)]	0.845	0.916	0.552	0.503
C/C(=N\NC(=S)N1CCC1)c1ccccn1	0.171	0.137	0.225	0.167
Fc1ccc2[nH]ccc2c1-c1nc(N2CCOCC2)c2sc(CN3CCN(CC4CC4)CC3)cc2n1	0.883	0.947	0.634	0.711
O=C(NC1CCN(CCCCC2(C(=O)NCC(F)(F)F)c3ccccc3-c3ccccc32)CC1)c1ccccc1-c1ccc(C(F)(F)F)cc1 [Lomitapide Mesylate]	0.573	0.79	0.0435	0.0328
O=C1c2ccccc2C(=O)c2c1ccc(O)c2O [Alizarin]	0.834	1.1	0.8	1.06
O=C(O)c1cc(=O)c2ccccc2o1 [Chromocarb]	0.948	1.07	0.923	1.05
CC(=O)c1cc2c(o1)C(=O)c1ccccc1C2=O [Napabucasin]	0.0305	0.0196	0.018	0.0135
Cc1ccc(NC(=O)c2cccc(C(C)(C)C#N)c2)cc1Nc1ccc2ncn(C)c(=O)c2c1	0.244	0.283	0.27	0.31
CN(C)Cc1cccc(N=C(c2ccccc2)c2c(O)[nH]c3cc(C(=O)N(C)C)ccc23)c1	1.01	0.843	0.588	0.574
CCNC(=O)C#Cc1ccc2c(C(=Nc3ccc(CN(C)C)cc3)c3ccccc3)c(O)[nH]c2c1	0.122	0.0962	0.0494	0.0319
O=C([C@@H](Cc1cccc(C(F)(F)F)c1)NS(=O)(=O)c1cc(F)c2c(c1)CCNC2)N1CCCC1	0.927	1.04	0.863	0.888
CC(C)CCNC(=O)[C@H](CC(C)C)NC(=O)[C@H]1O[C@@H]1C(=O)O [Loxistatin Acid (E-64C)]	0.865	0.938	0.959	0.802
CCCCC(=O)N(Cc1ccc(-c2ccccc2-c2nnn[nH]2)cc1)[C@H](C(=O)O)C(C)C.CCOC(=O)[C@H](C)C[C@@H](Cc1ccc(-c2ccccc2)cc1)NC(=O)CCC(=O)O	0.864	0.941	0.769	0.732
CN1CCN(S(=O)(=O)c2ccc(-c3cnc(N)c(C(=O)Nc4cccnc4)n3)cc2)CC1	0.731	1.08	0.346	0.474
O=C(O)C(Cc1ccccc1[N+](=O)[O-])=NNc1nc(-c2ccc(Cl)c(Cl)c2)cs1 (mixture of isomers)	0.727	0.775	0.717	0.573

From the supplement of paper PMC5919970
